Source: PubChem BioAssay (several laboratories)
DAT uptake mod: human DAT dopamine uptake with cocaine, either direction | Q01959 | LLC-PK1 hDAT cells, [14C]-dopamine uptake with cocaine IC80; actives deviate in either direction | B-score at 10 µM | hit rate 1.3% among 110,000;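 active means Z score or B-score, a plate-position-corrected score, falls beyond the plate's 99.7% confidence bounds, in either direction; inactive means both scores lie inside the 99.7% bounds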
D1 mod: allosterically modulates the human D1 dopamine receptor | HEK293 D1, CRE-luciferase, dopamine EC30 potentiation; actives deviate in either direction | AID 641 | hit rate 5.9% among 58,000 | P21728 | B-score at 10 µM;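 active means luminescence count or its row- and column-corrected plate score outside the 99.7% band of the plate's sample wells, on either side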
Target sequence (P21728 whole entry, looked up): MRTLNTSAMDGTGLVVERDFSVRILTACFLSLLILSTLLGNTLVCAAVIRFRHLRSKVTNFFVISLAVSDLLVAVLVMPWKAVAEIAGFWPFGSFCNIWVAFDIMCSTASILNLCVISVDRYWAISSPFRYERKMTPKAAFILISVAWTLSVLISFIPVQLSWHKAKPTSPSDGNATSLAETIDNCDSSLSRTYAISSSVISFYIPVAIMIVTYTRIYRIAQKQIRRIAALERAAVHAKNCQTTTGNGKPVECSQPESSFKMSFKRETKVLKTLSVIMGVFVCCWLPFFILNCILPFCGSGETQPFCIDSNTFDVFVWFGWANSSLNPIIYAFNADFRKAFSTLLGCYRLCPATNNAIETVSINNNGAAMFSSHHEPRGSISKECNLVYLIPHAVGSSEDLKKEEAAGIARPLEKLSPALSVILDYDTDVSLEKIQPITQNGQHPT
PostGolgi ctrl: yeast control strain growth, post-Golgi counter-screen; AID 738; efflux-deficient yeast background strain, growth absorbance A615, 16 h; hit rate 5% among 98,000; inhibition, % at 10 µM
PostGolgi yeast: growth inhibition of a yeast mutant, post-Golgi transport screen. post-Golgi transport phenotypic cell assay. hit rate 0.9% among 98,000. AID 739. inhibition, % at 10 µM;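 further: yeast cells grown in 1536-well plates; yeast grown about 18 h at 30C before absorbance read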
PLAP activator: activates human placental alkaline phosphatase; purified PLAP enzyme, luminescent substrate read-out; active compounds read high; activation fold at 20 µM; hit rate 1.2% among 96,000; AID 696; in the data active means activation fold above about 2
Cav32 inh: blocks human Cav3.2 T-type calcium channel; O95180; Cav3.2-expressing cells, Fluo-4 calcium fluorescence FDSS; active compounds read low; hit rate 4% among 100,000; B-score at 10 µM;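 active means single-dose well whose peak fluorescence ratio is a statistical outlier from its plate by either plate-standardised score or position-corrected B-score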
D1 PAM confirm: D1 receptor (human) allosteric modulation, confirmed; shares compounds with D1 mod; HEK293 D1 CRE-luciferase, dopamine EC30 potentiation; active compounds read high; luminescence at 10 µM; hit rate 88% among 2,200;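 active means luminescence in either of two replicates above the same-plate mean plus 3 SD of the low-dose dopamine control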
D1 no dopamine: activates D1 CRE-luciferase signal without dopamine present; luminescence at 10 µM; HEK293 D1 CRE-luciferase, luminescence, no dopamine; active compounds read high; hit rate 0.8% among 1,900; AID 646; shares compounds with D1 mod; in the data active means luminescence above about 3900
Isoprot counter: counter-screen for D1 modulators: isoproterenol response in HEK293 cells; shares compounds with D1 mod; HEK293 D1 CRE-luciferase, isoproterenol EC30 counter-screen; calls only at 10 µM; hit rate 63% among 2,200; AID 647;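 active means luminescence in either replicate above plate mean of wells with a partly effective reference agonist dose plus 3 SD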;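 further: isoproterenol raises cAMP through native beta-adrenoceptor Gs so signal bypasses D1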
Each line names hits and unclear results; the compound was inactive in the other large screens (follow-up assays come after a bar, where shown). The list is not random: actives were taken first. Their share in the collection is about 12%. Unless noted, no stated cut-off is given here; in the data, active means inhibition above about 30%; inactive means the rest.

Cc1ccc(-c2nc3ncccn3c2NC(=O)C2CC2)cc1	D1 mod 2.8 | D1 PAM confirm 8360 | D1 no dopamine inactive | Isoprot counter inactive
O=C1COc2ccc(C(=O)c3ccccc3)cc2CN1	DAT uptake mod 3.4, D1 mod 4.7 | D1 PAM confirm 5740 | D1 no dopamine inactive | Isoprot counter inactive
COc1cc(-c2nnc3sc(C4CCCCC4)nn23)cc(OC)c1OC	D1 mod 7.4 | D1 PAM confirm 15992 | D1 no dopamine inactive | Isoprot counter active
c1ccc(-c2nn3nnnc3c3ccccc23)cc1	D1 mod 11.8 | D1 PAM confirm 13348 | D1 no dopamine inactive | Isoprot counter active
O=c1cc(-c2ccccc2)nc2n1Cc1ccccc1-2	D1 mod 13 | D1 PAM confirm 11948 | Isoprot counter active
O=C(Nc1cccnc1)c1cnn2cccnc12	D1 mod 4.6 | D1 PAM confirm 7304 | D1 no dopamine inactive | Isoprot counter active
O=C(Nc1ccc(Cl)cc1C(=O)Nc1ccncc1)c1ccco1	D1 mod 8.7 | D1 PAM confirm 11616 | Isoprot counter active
Cc1cc(S(=O)(=O)NC2CCCC2)ccc1F	none
COCCn1c(C2CCCCC2)nc2sc3ccccc3c(=O)c2c1=O	D1 mod 3.37, PostGolgi ctrl 84.8, PostGolgi yeast 38.8 (no result: Cav32 inh) | D1 PAM confirm 10064 | Isoprot counter inactive
CC(=O)Nc1ccc(C(=O)CSc2nnc3scc(-c4ccccc4)n23)cc1	none
c1ccc2c(c1)[nH]c1c(N3CCCC3)ncnc12	none (no result: Cav32 inh)
CC(=O)c1ccc(NC(=O)CCn2c(=O)oc3ccccc32)cc1	none
Cc1noc2ncnc(Oc3ccc(F)cc3)c12	none (no result: D1 mod)
O=c1c2c3nc4ccccc4nc3n(-c3ccc4c(c3)OCCO4)c2ncn1C1CCCC1	none (no result: PostGolgi ctrl, PostGolgi yeast)
O=C(CCCc1c[nH]c2ccccc12)N1CCN(S(=O)(=O)c2cccs2)CC1	none
CN(Cc1ccccc1)c1nc2c(c(=O)[nH]c(=O)n2C)n1Cc1ccccc1Cl	D1 mod 17 | D1 PAM confirm 21184 | D1 no dopamine inactive | Isoprot counter active
Cn1c(NC(=O)c2cc(Cl)ccc2Cl)cc(=O)n(C)c1=O	none
CC1(C(=O)NC2CCCCCCC2)CC1(Cl)Cl (stereo not drawn)	none (no result: D1 mod)
COc1ccc2oc(-c3ccc(C)c(NC(=O)c4ccc(N5CCOCC5)c([N+](=O)[O-])c4)c3)nc2c1	none (no result: D1 mod)
CCOC(=O)c1sc(NC(=O)COC(=O)Cn2cnc3ccccc32)c(C(=O)OCC)c1C	D1 mod 5 (no result: DAT uptake mod, PLAP activator, Cav32 inh) | D1 PAM confirm 9720 | D1 no dopamine inactive | Isoprot counter inactive
CCOC(=O)c1nn(-c2ccccc2)c(=O)c2c(N)scc12	D1 mod 6.3 | D1 PAM confirm 16104 | D1 no dopamine inactive | Isoprot counter active
Cc1c(-c2ccc(F)cc2)nc(N)c(C#N)c1-c1ccco1	D1 mod 5.8 | D1 PAM confirm 8280 | Isoprot counter inactive
Cc1ccc(C)n1-c1ccc(N2CCOCC2)c(Br)c1	none (no result: D1 mod)
COc1cc2c(cc1OC)CN(C(=O)CCCN1C(=O)c3ccccc3C1=O)CC2	D1 mod 5 | D1 PAM confirm 7424 | D1 no dopamine inactive | Isoprot counter active
c1ccc(Nc2cc(-c3ccccc3)nc3ncnn23)cc1	D1 mod 7.92, PostGolgi yeast 92.6 | D1 PAM confirm 15552 | D1 no dopamine inactive | Isoprot counter active
Cc1cccc(NC(=O)CCSc2nncn2C)c1	none (no result: D1 mod, PostGolgi ctrl, PostGolgi yeast, PLAP activator)
CC(=O)OCC(=O)NCC(=O)c1c[nH]c2ccccc12	none (no result: D1 mod, PostGolgi ctrl, PostGolgi yeast, PLAP activator)
Cc1ccc2[nH]c(=O)c(-c3nc4cc(C)ccn4c3NCc3ccco3)cc2c1	none
